In PubChem BioAssay AID1159580 (chemical genetic matrix, 2015):
The campaign covered roughly 5,500 compounds. About 2,000 (36%) were called active. Not shown: some 18% with an inconclusive outcome. No stated cut-off is given here; in the data, active means normalized growth mostly below about 0.91 (no sharp cut-off); inconclusive means no clear call, values can overlap the other calls; inactive means mostly above about 0.92. The list shows a part of the results.

Test: chemical genetic growth profiling, strain panel (AID 1159580);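 further: tested at 20 µM; growth read once vehicle control cultures reached saturation at 30 °C; 1 = growth at the plate median or of vehicle wells; lower values mean less growth of the strain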
Settings: S. cerevisiae deletion strains, growth OD

Measured: normalized growth

NC(N)=NCCSSCCN=C(N)N
inactive: locus YAL013W, strain DEP1, active compounds read low 0.949 | locus YAL040C, strain CLN3, active compounds read low 0.948 | locus YCL061C, strain MRC1 (second series), active compounds read low 0.979 | locus YDR150W, strain NUM1, active compounds read low 0.988 | locus YDR363W, strain ESC2, active compounds read low 0.941 | locus YER002W, strain NOP16, active compounds read low 0.992 | locus YGR078C, strain PAC10, active compounds read low 0.973 | locus YJR075W, strain HOC1, active compounds read low 0.967 | locus YMR263W, strain SAP30, active compounds read low 0.981 | locus YMR307W, strain GAS1, active compounds read low 0.977 | locus YNL175C, strain NOP13, active compounds read low 0.981 | locus YNL197C, strain WHI3, active compounds read low 0.972 | locus YNL224C, strain SQS1, active compounds read low 1.01 | locus YOR083W, strain WHI5 (second series), active compounds read low 0.963 | locus YPL055C, strain LGE1, active compounds read low 0.983
